# According to PubChem BioAssay AID651640 (Broad Institute, 2012):
# The campaign covered roughly 350,000 compounds. About 6,000 (1.7%) were called active. Not shown: some 5% with an inconclusive outcome. The sample as a whole holds a higher share of actives than the screen did. Unmarked numbers belong to inactive results. No stated cut-off is given here; in the data, active means CPE inhibition above about 20% (passing the limit was not always enough); inconclusive means no clear call, values can overlap the other calls; tested in BHK-21 cells.
# Assay: inhibitors of DENV2 cytopathic effect, primary screen, cell-based, plate reader, single concentration (AID 651640);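 further: 0% = median of neutral control wells and 100% = median of positive control wells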
# Details: DENV2-infected cells, cytopathic effect rescue, at 9.99 µM, hits give high values
row,SMILES,CPE inhibition
1,O=C(NCc1cc(C(F)(F)F)cc(C(F)(F)F)c1)C1CC(c2cccc(F)c2)=NO1 (centres undefined),23.7% (active)
2,C[C@H]1CN([C@@H](C)CO)C(=O)c2cccc(NC(=O)NC3CCCCC3)c2O[C@H]1CN(C)CC1CCCCC1,30.3% (active)
3,COc1ccc(CNC(=O)C2CC(c3ccc(C(F)(F)F)cc3)=NO2)cc1 (centres undefined),87.8% (active)
4,O=C(NCc1ccccc1)[C@H]1CCCN1C(=O)[C@H]1CCCN1C(=O)c1cc(F)cc(F)c1,-4.56%
5,C[C@H]([C@@H](O)[C@@H](O)[C@@H](C)C(C)(C)C)[C@H]1CC[C@H]2C3CC[C@H]4C[C@H](OS(=O)(=O)O)[C@@H](OS(=O)(=O)O)C[C@]4(C)[C@H]3CC[C@]12C (some centres undefined),-2.49%
6,C[C@H](CO)N1C[C@H](C)[C@H](CN(C)S(=O)(=O)c2cn(C)cn2)Oc2ccc(N(C)C)cc2C1=O,6.45%
7,C[C@@H]1CCCCO[C@@H](CN(C)C(=O)Nc2ccc(F)cc2)[C@H](C)CN([C@@H](C)CO)C(=O)c2cc(NS(C)(=O)=O)ccc2O1,-6.59%
8,C[C@@H]1CCCCO[C@@H](CN(C)CC2CCCCC2)[C@H](C)CN([C@H](C)CO)C(=O)c2cc(NC(=O)C3CCCCC3)ccc2O1,-14.3%
9,COc1ccc(NC(=O)N(C)C[C@@H]2Oc3c(NC(=O)Nc4cccc5ccccc45)cccc3C(=O)N([C@@H](C)CO)C[C@H]2C)cc1,23.2% (active)
10,C[C@H]1CCCCO[C@H](CN(C)Cc2ccc(C(F)(F)F)cc2)[C@@H](C)CN([C@@H](C)CO)C(=O)c2cc(NC(=O)C3CCCCC3)ccc2O1,-17.3%
11,COc1ccccc1S(=O)(=O)N1CC[C@@H]2[C@H](CO)Nc3ccc(-c4ccccc4F)cc3[C@@H]21,-1.18%
12,COCCn1c(SCC(=O)Nc2ccc(F)cc2F)nc2c(c1=O)SCC2,-1.37%
13,C[C@H]1CCCCO[C@H](CN(C)CC2CC2)[C@@H](C)CN([C@@H](C)CO)C(=O)c2cc(NS(C)(=O)=O)ccc2O1,2.25%
14,Cc1noc(C)c1S(=O)(=O)N(C)C[C@@H]1OCCCC[C@H](C)Oc2ccc(NC(=O)CCC(F)(F)F)cc2C(=O)N([C@H](C)CO)C[C@H]1C,18.7%
15,CC(C)CC(COCc1ccc(Cl)cc1)N1CCN(C(=O)c2ccc(C(F)(F)F)cc2)CCC1=O (centres undefined),49.9% (active)
16,C[C@H](CO)N1C[C@H](C)[C@@H](CN(C)Cc2ccccn2)Oc2ncc(C3=CCCC3)cc2C1=O,49.6% (active)
17,CN1c2ccc(-c3cccc(F)c3)cc2[C@@H]2[C@@H](CCN2C(=O)Nc2ccccc2F)[C@@H]1CO,-9.74%
18,COc1ccc(-c2ccccc2[C@H]2[C@@H](C#N)N(C(=O)C3CCC3)[C@@H]2CO)cc1,3.73%
19,CO[C@@H]1CN(C)C(=O)c2cc(NS(=O)(=O)c3ccccc3)ccc2OC[C@@H](C)N(C(=O)NC(C)C)C[C@@H]1C,10.4%
20,Nc1nc(SCC(=O)Nc2cc(C(F)(F)F)ccc2Cl)[nH]c(=O)c1NC(=O)c1ccco1,-1.74%
21,COC(=O)c1cc2c(c3c4cc(F)ccc4n(S(=O)(=O)c4ccccc4)c13)C(=O)N(Cc1ccccc1OC)C2,15.1%
22,Cc1cccc(C(=O)O)c1[N+](=O)[O-],29.4% (active)

row,SMILES,CPE inhibition
1,O=S(=O)(c1ccccc1)N1CC[C@@H]2[C@@H](CO)Nc3ccc(-c4ccccc4F)cc3[C@@H]21,16.3%
2,CO[C@H]1CN(C)C(=O)c2ccc(NC(=O)Nc3c(C)noc3C)cc2OC[C@@H](C)NC[C@H]1C,1.98%
3,Cc1ccc(O)c(CCc2ccccc2)n1,1.33%
4,COC(=O)C[C@@H]1CC[C@@H]2[C@H](COc3ccc(NS(=O)(=O)c4ccccc4F)cc3C(=O)N2C)O1,1.86%
5,C[C@@H]1CCCCO[C@@H](CN(C)C(=O)C2CCCCC2)[C@H](C)CN([C@H](C)CO)C(=O)c2cc(NC(=O)Cc3ccccc3)ccc2O1,-2.34%
6,C[C@H]1CN([C@@H](C)CO)C(=O)c2cc(Br)cnc2O[C@@H]1CN(C)S(=O)(=O)c1ccc(F)cc1,-4.52%
7,C[C@H](CO)N1C[C@H](C)[C@@H](CN(C)Cc2ccc(Oc3ccccc3)cc2)Oc2cc(-c3ccncc3)ccc2S1(=O)=O,-22.7%
8,C[C@H](CO)N1C[C@H](C)[C@@H](CN(C)C(=O)C2CC2)Oc2ncc(-c3cccc(C#N)c3)cc2C1=O,-9.11%
9,N#C[C@H]1[C@H](c2ccccc2)[C@@H](CO)N1C(=O)c1cccnc1,-0.249%
10,CC(C)c1nc2cc(C(=O)NC(C)c3cnn(C)c3)ccc2o1 (centres undefined),1.88%
11,OC(CCl)CCl,32.4% (active)
12,O=C(O)/C=C/c1ccc(OCCCF)cc1,-4.88%
13,CN(Cc1ccccc1F)C[C@H]1[C@@H](c2ccccc2)[C@@H](CO)N1S(C)(=O)=O,-1.35%
14,CC1(C(=O)NCc2ccco2)Cc2c(-c3ccc4c(c3)OCO4)ccnc2O1 (centres undefined),7.65%
15,COc1ccc(S(=O)(=O)N2C[C@H]3CON(C)[C@H]3C[C@H]2c2cccc(Br)c2)cc1,-6.66%
16,COc1cccc(-c2ccc3n(c2=O)C[C@H]2[C@H](CO)[C@@H](C(=O)N4CCCCC4)N(C)[C@@H]32)c1,5.67%
17,Cc1ccc(S(=O)(=O)N[C@H]2CC[C@@H](CC(=O)NCc3ccc(Cl)c(Cl)c3)O[C@H]2CO)cc1,-6.75%
18,COCc1cn(CC[C@@H]2CC[C@@H](NC(=O)Nc3ccc(C(F)(F)F)cc3)[C@H](CO)O2)nn1,2.57%
19,COC(=O)CN1C(=O)[C@H]2[C@@H](C3CC3)N3C(=O)CN(Cc4ccc(-c5ccccc5)cc4)C(=O)[C@@]3(Cc3ccccc3)[C@H]2C1=O,3.26%
20,C[C@@H]1CN([C@@H](C)CO)C(=O)Cc2cc(NC(=O)Cc3ccccc3)ccc2O[C@H]1CN(C)Cc1ccc(C(=O)O)cc1,-5.69%
21,C[C@H]1CN([C@@H](C)CO)C(=O)c2cc(C#Cc3ccc(F)cc3)cnc2O[C@@H]1CN(C)C(=O)Nc1ccc(F)cc1,-4.85%
22,C[C@H]1CN([C@@H](C)CO)C(=O)c2cc(/C=C/c3ccccc3)cnc2O[C@H]1CN(C)Cc1cccc(C(=O)O)c1,-8.76%

row,SMILES,CPE inhibition
1,O=C(C1CCCCC1)N1CC(=O)N2[C@H](CO)[C@H](c3ccc(Br)cc3)[C@H]2C1,-9.75%
2,CN1C(=O)c2cc(NC(=O)C3CCOCC3)ccc2OC[C@H]2O[C@@H](CC(=O)NCC3CCCCC3)CC[C@@H]21,1.63%
3,C=CCn1cc(-c2cccc(C(F)(F)F)c2)cc(C#N)c1=O,-0.13%
4,COCCN1C(=O)N[C@@H](CCc2ccccc2)[C@H](C(C)=O)[C@H]1C,-5.61%
5,Cc1ccc2cc(C)c(N3CCN(c4ccc(F)cc4)CC3)nc2c1,-3.88%
6,C/C=C/c1cccc(-c2nc(C(=O)NCCN3CCCCC3)cc3c2[C@@H](CCO)N([S@](=O)C(C)(C)C)C3)c1,8.26%
7,COc1ccc(C2CC(c3cccs3)=NN2C(=O)CCC(=O)O)cc1OC (centres undefined),36.9% (active)
8,COc1cccc(C(=O)Nc2ccc3c(c2)C(=O)N(C)[C@H]2CC[C@H](CC(=O)N[C@@H](C)c4ccccc4)O[C@H]2CO3)c1,-3.06%
9,CO[C@@H]1CN(C)C(=O)c2cc(NC(=O)C3CCOCC3)ccc2OC[C@H](C)N(Cc2cccnc2)C[C@@H]1C,-1.61%
10,CCN1CCN(C(=O)N(Cc2ccc(Cl)cc2)S(=O)(=O)c2ccc(C)cc2)CC1,-3.82%
11,CCN1C(=O)[C@H]2[C@@H](c3ccccc3)N[C@]3(CCCN(Cc4ccc(C)cc4)C3=O)[C@H]2C1=O,-9.89%
12,CCCC(=O)Nc1ccc2c(c1)C(=O)N(C)C[C@@H](OC)[C@H](C)CN(C(C)=O)[C@H](C)CO2,4.44%
13,O=C(NC[C@H]1[C@@H](c2ccccc2)[C@H](CO)N1CC1CC1)c1cccnc1,-7.73%
14,C/C=C/c1ccc([C@@H]2[C@H](CO)N(C(=O)c3cnccn3)C23CN(C(C)=O)C3)cc1,3.48%
15,COc1ccc(S(=O)(=O)Nc2ccc3c(c2)CC(=O)N([C@@H](C)CO)C[C@@H](C)[C@@H](CN(C)C(=O)Nc2c(C)noc2C)O3)cc1,29.8% (active)
16,CCN1CCN(CC(=O)c2cc(OC)c(OC)c(OC)c2)CC1,-1.76%
17,Cc1cccc(-c2ccc([C@H]3[C@@H](CO)N4CCCCN(Cc5cncnc5)C[C@H]34)cc2)c1,5.45%
18,O=S(=O)(c1ccc(F)cc1)N1CC[C@@H]2[C@@H](CO)Nc3ccc(-c4ccccc4F)cc3[C@@H]21,77.9% (active)
19,N#Cc1c(NC(=O)c2ccc(N3CCOCC3)c([N+](=O)[O-])c2)sc2c1CCCC2,46.3% (active)
20,CC(C)(C)[S@@](=O)N1Cc2cc(C(=O)N3CCOCC3)nc(-c3cccc(-c4ccc(C#N)cc4)c3)c2[C@H]1CCO,-2.86%
